Laboratory results published in PubChem BioAssay (NCATS).
Results filed as inconclusive are left out. A call without a number means that no potency is given here. The source made the active and inactive calls. Unless noted, calls follow the shape of the dose curve; as a rule, active = well fitted curve in the direction sought with a large enough effect; inconclusive = small, poorly fitted or top-dose-only effect, or another doubt; inactive = no such curve, though single readings can be large; an effect the other way counts as inactive or inconclusive.

Tests used:
[1] = qHTS for Inhibitors of Cell Surface uPA Generation: Validation Assay (AID 493164);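 also: RAW 264.7 macrophage cells exposed to compound for 18 h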
Procedure, shortened: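 ATP-Lite luminescence read-out: ATP remains high when uPA activity-dependent LF translocation into the cytoplasm is blocked. RAW 264.7 cells, 18 h compound exposure at 37 C; 7-point titration, 2.45 nM to 38.3 uM final.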

[2] = biological target: Peptidyl-prolyl cis-trans isomerase NIMA-interacting 1 (Homo sapiens) (UniProt Q13526); assay: qHTS Validation Assay to Find Inhibitors of Pin1 (AID 504536; active = well fitted inhibition curve with a large enough effect in the polarisation, with a control signal flat, not every such curve was filed as active; the % refers to the polarisation)
Sequence of Peptidyl-prolyl cis-trans isomerase NIMA-interacting 1 (Homo sapiens) (Q13526 whole entry, looked up): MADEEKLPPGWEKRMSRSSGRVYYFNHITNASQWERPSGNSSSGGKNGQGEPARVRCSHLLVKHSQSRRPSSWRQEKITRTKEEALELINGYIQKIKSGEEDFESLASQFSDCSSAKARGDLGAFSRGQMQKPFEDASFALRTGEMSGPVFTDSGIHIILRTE
Procedure, shortened: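 Fluorescence polarization competition: compounds (titration) displace HiFluor-488-labeled Pin1-1b peptide from Pin1 (0.3 uM final) in pH 7.5 HEPES buffer with DTT, 10 min at room temperature; %Activity normalized to no-enzyme wells, curves fitted.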

[3] = biological target: Phosphoglycerate kinase, glycosomal (Trypanosoma brucei brucei) (UniProt P07378); assay: qHTS Validation Assay to Find Inhibitors of Phosphoglycerate Kinase (AID 504547); also: potency is read from the fitted curve at half-maximal effect
Sequence of Phosphoglycerate kinase, glycosomal (Trypanosoma brucei brucei) (P07378 whole entry, looked up): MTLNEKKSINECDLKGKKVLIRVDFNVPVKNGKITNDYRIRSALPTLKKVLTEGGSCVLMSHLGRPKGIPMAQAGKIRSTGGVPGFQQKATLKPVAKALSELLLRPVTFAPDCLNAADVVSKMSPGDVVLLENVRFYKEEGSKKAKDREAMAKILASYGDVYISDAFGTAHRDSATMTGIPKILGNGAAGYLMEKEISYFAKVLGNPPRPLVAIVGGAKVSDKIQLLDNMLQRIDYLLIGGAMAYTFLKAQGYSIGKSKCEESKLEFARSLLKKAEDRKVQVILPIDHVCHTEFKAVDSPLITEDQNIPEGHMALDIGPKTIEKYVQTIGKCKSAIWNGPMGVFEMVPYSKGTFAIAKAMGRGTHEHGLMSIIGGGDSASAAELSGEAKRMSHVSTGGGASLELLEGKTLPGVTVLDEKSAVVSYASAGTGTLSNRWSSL
Procedure, shortened: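 Compounds are pinned into the substrate/PGK mixture, and GAPDH (100nM final) is added to start the reaction by producing 1,3-BPG. After 60 minutes at room temperature, Kinase-Glo Plus is added and luminescence is measured 10 minutes later.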

[4] = biological target: phosphoglycerate mutase (Leishmania major) (UniProt Q4Q090); assay: qHTS Validation Assay to Find Inhibitors of Phosphoglycerate Mutase (AID 504548); also: series mostly up to about 58 µM
Sequence of phosphoglycerate mutase (Leishmania major) (Q4Q090 1-553): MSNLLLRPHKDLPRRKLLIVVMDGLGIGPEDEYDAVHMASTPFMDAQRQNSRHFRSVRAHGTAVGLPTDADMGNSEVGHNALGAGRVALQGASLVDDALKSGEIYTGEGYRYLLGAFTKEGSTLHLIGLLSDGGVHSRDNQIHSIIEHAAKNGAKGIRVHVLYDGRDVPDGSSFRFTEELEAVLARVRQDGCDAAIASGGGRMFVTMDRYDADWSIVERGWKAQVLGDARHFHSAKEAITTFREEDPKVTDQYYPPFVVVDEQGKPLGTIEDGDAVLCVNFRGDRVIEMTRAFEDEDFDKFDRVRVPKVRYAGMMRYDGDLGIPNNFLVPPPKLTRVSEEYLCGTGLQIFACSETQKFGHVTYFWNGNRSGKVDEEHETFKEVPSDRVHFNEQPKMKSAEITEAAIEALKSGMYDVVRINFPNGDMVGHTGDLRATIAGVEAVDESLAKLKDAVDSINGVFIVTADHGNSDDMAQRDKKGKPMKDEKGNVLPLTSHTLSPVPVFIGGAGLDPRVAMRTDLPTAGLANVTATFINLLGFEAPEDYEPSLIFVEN
Procedure, shortened: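 Lm PGAM at 1.25 nM final with substrate in 100 mM TEA pH 7.6, 5 mM MgCl2, 0.01% Tween-20; 45 min at room temperature. Kinase-GloPlus added, 10 min, end-point luminescence read.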

[5] = biological target: Ubiquitin carboxyl-terminal hydrolase 1 (Homo sapiens) (UniProt O94782); assay: Inhibitors of USP1/UAF1: Pilot qHTS (AID 504865); also: nearly all actives have a fitted effect of over 35% in size; also: potency is read from the fitted curve at half-maximal effect
Sequence of Ubiquitin carboxyl-terminal hydrolase 1 (Homo sapiens) (O94782 whole entry, looked up): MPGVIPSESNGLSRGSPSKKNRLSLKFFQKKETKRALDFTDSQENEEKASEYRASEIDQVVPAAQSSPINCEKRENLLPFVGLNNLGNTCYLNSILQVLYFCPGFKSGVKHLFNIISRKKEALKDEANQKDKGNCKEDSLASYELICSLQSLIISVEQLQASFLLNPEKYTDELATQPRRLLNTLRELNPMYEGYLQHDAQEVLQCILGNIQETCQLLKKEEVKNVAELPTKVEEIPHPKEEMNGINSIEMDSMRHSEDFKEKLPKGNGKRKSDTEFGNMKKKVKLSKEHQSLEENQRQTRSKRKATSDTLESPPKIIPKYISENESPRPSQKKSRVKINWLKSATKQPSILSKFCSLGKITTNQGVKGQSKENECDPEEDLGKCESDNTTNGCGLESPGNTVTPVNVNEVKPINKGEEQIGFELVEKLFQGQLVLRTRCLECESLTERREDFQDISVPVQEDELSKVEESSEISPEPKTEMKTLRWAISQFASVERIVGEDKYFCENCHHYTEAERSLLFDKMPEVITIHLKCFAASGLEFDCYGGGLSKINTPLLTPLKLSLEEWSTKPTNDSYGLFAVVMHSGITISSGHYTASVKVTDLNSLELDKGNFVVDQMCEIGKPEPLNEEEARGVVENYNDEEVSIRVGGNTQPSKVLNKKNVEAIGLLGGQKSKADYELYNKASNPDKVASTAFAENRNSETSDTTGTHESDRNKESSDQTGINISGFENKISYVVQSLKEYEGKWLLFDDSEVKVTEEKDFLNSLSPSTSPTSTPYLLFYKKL
Procedure, shortened: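 1nM USP1/UAF1 + cpd, 15 min RT; start w/ Ub-Rho 150nM final; kinetic FL 480/540 nm, 6 reads q60 s. Buffer 50mM HEPES pH 7.8, 0.5mM EDTA, 1mM TCEP, 0.01% Tween-20, 0.1 mg/ml BSA.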

[6] = qHTS for Inhibitors of ATXN expression: Validation (AID 588378); also: nearly all actives have a fitted effect of over 75% in size; also: potency is read from the fitted curve at half-maximal effect
Procedure, shortened: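 Cells: HEK293-ATXN2-FFLuc, phenol-red free DMEM, 2 h attachment. Compound pin-transfer, 24 h, 37 degrees C, 5% CO2. CellTiter-Fluor 30 min, Ex405/Em525; Bright-Glo 5 min, luminescence 2 s exposure.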

[7] = Nrf2 qHTS screen for inhibitors: Validation (AID 493153; active = well fitted inhibition curve with a large enough effect in the main read-out, with a control signal flat, not every such curve was filed as active; also: potency is read from the fitted curve at half-maximal effect); conditions: Potency: luciferase luminescence; viability change: measured here: cytotoxicity max response
Procedure, shortened: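 A549 ARE_Fluc, 5% FBS OPTI-MEM; cpd titration, 18-24 h, 37°C/5% CO2. Read 1: CellTiter-Fluor (Ex 405/Em 525), cytotox. Read 2: luciferase lum, Nrf2 activity.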

[8] = Validation screen for small molecules that induce DNA re-replication in SW480 colon adenocarcinoma cells (AID 504364)
Procedure, shortened: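 Image-based qHTS: compounds were incubated with SW480 cells for 48 hr, nuclei stained with Hoechst, and per-nucleus fluorescence intensity scanned to flag cells with excess DNA content.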

[9] = qHTS for Inhibitors of ATXN expression: Validation of Cytotoxic Assay (AID 588349); also: potency is read from the fitted curve at half-maximal effect
Procedure, shortened: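 Titrated compounds are added to cultured HEK293 cells, which are then held at 37 degrees C for 72 hr; loss of intracellular ATP, measured with CellTiter Glo, indicates toxicity.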

[10] = biological target: DNA dC->dU-editing enzyme APOBEC-3G (Homo sapiens) (UniProt Q9HC16); assay: qHTS for inhibitors of Vif-A3G interactions: Validation (AID 588379)
Sequence of DNA dC->dU-editing enzyme APOBEC-3G (Homo sapiens) (Q9HC16 whole entry, looked up): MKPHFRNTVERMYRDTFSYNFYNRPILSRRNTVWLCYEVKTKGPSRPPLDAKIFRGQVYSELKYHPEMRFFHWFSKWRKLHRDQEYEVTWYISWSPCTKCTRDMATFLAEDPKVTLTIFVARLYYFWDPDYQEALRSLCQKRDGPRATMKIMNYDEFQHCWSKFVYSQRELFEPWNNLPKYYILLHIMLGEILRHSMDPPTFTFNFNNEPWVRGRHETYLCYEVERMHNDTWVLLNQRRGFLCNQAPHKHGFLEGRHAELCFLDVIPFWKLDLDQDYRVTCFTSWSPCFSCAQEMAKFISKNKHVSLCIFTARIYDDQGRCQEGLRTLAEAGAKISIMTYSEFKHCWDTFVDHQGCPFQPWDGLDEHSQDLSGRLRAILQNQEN
Procedure, shortened: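 Yellow fluorescence (Ex 488, Em 500-530) of Vif-coexpressing HeLa A3G-eYFP cells, scanned by Acumen cytometer, reports blocked A3G degradation. Cells plated at 700/well overnight at 37 deg C before compound addition, then a further overnight compound incubation at 37 deg C.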

[11] = biological target: Estrogen receptor (Homo sapiens) (UniProt P03372); assay: qHTS assay for small molecule agonists of estrogen receptor alpha signaling (AID 588514; calls by dose curve; also: nearly all actives have a fitted effect of over 70% in size)
Sequence of Estrogen receptor (Homo sapiens) (P03372 whole entry, looked up): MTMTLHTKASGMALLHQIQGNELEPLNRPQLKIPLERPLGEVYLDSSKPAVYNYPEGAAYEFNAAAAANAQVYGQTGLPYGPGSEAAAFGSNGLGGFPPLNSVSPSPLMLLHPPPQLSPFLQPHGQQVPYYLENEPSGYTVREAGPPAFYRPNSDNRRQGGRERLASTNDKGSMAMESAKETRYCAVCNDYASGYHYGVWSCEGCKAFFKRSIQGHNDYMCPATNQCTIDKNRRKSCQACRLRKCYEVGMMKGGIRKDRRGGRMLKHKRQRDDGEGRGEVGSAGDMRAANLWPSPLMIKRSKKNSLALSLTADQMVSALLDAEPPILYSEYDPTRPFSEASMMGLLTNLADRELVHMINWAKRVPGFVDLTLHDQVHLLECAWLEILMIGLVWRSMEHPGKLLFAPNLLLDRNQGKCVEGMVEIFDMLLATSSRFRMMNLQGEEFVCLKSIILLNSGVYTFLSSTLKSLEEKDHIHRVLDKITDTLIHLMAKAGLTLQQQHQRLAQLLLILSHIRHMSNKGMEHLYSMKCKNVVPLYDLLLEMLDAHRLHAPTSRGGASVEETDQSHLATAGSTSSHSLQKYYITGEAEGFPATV
Procedure, shortened: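 Efficacy is expressed against 20 nM 17-beta-estradiol (100%) and DMSO basal (0%); EC50 from Hill equation. Assay: beta-lactamase reporter in ER-alpha-UAS-bla HEK 293 cells, 18 h compound incubation, CCF4 detection.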

[12] = biological target: Glucocorticoid receptor (Homo sapiens) (UniProt P04150); assay: qHTS assay for small molecule agonists of glucocorticoid receptor signaling (AID 588532; active = well fitted curve in the direction sought with a large enough effect in the signal ratio, with a control signal flat; the % refers to the signal ratio); conditions: HeLa MMTV-bla, beta-lactamase ratio, agonist, 18 h; stronger effect = higher value; percent of dexamethasone control, DMSO zero
Sequence of Glucocorticoid receptor (Homo sapiens) (P04150 whole entry, looked up): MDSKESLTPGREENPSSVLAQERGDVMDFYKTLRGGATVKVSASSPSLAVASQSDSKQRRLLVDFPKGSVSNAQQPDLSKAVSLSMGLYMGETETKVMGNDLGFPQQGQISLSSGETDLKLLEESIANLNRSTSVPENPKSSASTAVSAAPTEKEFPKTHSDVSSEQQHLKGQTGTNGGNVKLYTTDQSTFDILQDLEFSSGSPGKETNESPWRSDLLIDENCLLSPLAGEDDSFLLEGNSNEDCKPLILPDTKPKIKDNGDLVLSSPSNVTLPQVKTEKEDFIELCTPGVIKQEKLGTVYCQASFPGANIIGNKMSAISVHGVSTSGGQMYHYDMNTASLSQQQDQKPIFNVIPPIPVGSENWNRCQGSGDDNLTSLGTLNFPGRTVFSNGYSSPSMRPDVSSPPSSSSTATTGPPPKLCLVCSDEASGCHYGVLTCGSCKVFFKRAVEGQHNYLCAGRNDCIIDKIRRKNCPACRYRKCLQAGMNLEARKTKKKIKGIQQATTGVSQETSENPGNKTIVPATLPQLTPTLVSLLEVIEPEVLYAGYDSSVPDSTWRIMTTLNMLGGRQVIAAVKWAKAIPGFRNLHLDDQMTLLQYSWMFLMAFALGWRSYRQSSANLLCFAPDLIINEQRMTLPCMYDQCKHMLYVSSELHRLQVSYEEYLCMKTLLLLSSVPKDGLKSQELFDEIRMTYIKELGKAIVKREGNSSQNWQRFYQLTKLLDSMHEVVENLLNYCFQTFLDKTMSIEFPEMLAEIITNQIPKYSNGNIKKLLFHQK
Procedure, shortened: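 HeLa GRE-bla reporter cells; 18 h compound exposure at 37 C; 2 h CCF4 loading at room temperature; fluorescence at 460 and 530 nm; EC50 by Hill equation.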

[13] = biological target: Glucocorticoid receptor (Homo sapiens) (UniProt P04150); assay: qHTS assay for small molecule antagonists of glucocorticoid receptor signaling (AID 588533; active = well fitted inhibition curve with a large enough effect in the signal ratio, with a control signal flat, not every such curve was filed as active; the % refers to the signal ratio;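 also: cells stimulated with 2 nM dexamethasone as agonist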)
Procedure, shortened: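 Antagonist-mode qHTS: compound titrations added to GRE-bla HeLa cells, then dexamethasone 2 nM final; 18 h, 37 C. CCF4 FRET fluorescence normalized to dexamethasone and DMSO; IC50 from Hill fit.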

[14] = qHTS assay for small molecule antagonists of peroxisome proliferator-activated receptor delta signaling (AID 588535; active = well fitted inhibition curve with a large enough effect in the signal ratio, with a control signal flat, not every such curve was filed as active; the % refers to the signal ratio;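 as to max response: cells co-treated with a PPAR-delta agonist as stimulator during compound exposure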); conditions: HEK293T PPARd-UAS-bla, beta-lactamase FRET ratio, 18 h; 460 nm channel
Procedure, shortened: (§1)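 Fluorescence from CCF4-loaded GeneBLAzer PPAR-delta-UAS-bla HEK293T cells (2 hrs RT loading) quantified reporter inhibition after an 18 hr, 37 C compound exposure across a titration.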

[15] = biological target: Peroxisome proliferator-activated receptor delta (Homo sapiens) (UniProt Q03181); assay: as above
Sequence of Peroxisome proliferator-activated receptor delta (Homo sapiens) (Q03181 whole entry, looked up): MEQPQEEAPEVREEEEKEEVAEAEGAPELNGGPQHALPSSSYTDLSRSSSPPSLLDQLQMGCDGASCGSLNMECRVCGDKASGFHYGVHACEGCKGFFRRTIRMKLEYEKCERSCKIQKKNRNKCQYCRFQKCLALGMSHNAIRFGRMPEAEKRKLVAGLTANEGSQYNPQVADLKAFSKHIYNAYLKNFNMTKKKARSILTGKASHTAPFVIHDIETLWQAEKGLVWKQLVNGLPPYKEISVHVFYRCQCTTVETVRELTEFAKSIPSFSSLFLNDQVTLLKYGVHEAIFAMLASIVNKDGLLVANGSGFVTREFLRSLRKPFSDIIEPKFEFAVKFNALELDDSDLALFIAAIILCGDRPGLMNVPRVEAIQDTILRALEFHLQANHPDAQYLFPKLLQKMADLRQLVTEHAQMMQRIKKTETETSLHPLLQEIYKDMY
Procedure, shortened: as §1

[16] = biological target: Bile acid receptor (Homo sapiens) (UniProt Q96RI1); assay: qHTS assay for small molecule antagonists of farnesoid X receptor signaling (AID 588526; calls by dose curve)
Sequence of Bile acid receptor (Homo sapiens) (Q96RI1 whole entry, looked up): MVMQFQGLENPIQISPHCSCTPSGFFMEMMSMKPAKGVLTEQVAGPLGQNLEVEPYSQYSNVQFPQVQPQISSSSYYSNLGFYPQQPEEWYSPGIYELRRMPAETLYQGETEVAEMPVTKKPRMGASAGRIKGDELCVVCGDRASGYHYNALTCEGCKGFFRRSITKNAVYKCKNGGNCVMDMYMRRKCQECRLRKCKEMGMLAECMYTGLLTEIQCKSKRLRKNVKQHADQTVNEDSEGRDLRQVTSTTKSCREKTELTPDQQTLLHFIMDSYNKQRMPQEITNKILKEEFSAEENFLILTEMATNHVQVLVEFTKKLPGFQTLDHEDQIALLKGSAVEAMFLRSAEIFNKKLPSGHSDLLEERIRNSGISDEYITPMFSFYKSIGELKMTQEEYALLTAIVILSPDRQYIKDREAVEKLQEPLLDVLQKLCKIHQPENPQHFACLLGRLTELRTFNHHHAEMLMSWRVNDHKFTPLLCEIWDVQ
Procedure, shortened: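 Antagonist mode: titrated compounds tested against chenodeoxycholic acid stimulation (normalized to 50 uM CDCA and DMSO) in GeneBLAzer HEK293T cells for 16 h. Beta-lactamase read by CCF4 fluorescence; IC50 from Hill fits.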

[17] = biological target: Peroxisome proliferator-activated receptor gamma (Homo sapiens) (UniProt P37231); assay: qHTS assay for small molecule agonists of peroxisome proliferator-activated receptor gamma signaling (AID 588536; active = well fitted curve in the direction sought with a large enough effect in the signal ratio, with a control signal flat, not every such curve was filed as active; the % refers to the signal ratio)
Procedure, shortened: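 Cells were plated and held 6–6.5 h at 37 C, then compounds were added as a titration series. After a further 16 h, CCF4 dye was loaded for 2 h at room temperature and emission at 460/530 nm recorded.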

COc1cc2nc(N3CCCN(C)CC3)nc(NC3CCN(Cc4ccccc4)CC3)c2cc1OC
outcome [1]: inactive
outcome [2]: inactive
Potency [3]: inactive
outcome [4]: inactive
Potency [5]: inactive
Potency [6]: 7.94 µM (active)

CCCCS(=N)(=O)CCC(N)C(=O)O (configuration not stated)
Potency [7]: inactive
viability change [7]: 4.08%
outcome [1]: inactive
outcome [8]: inactive
outcome [2]: inactive
Potency [3]: inactive
outcome [4]: inactive
Potency [5]: inactive
Potency [9]: inactive
Potency [6]: inactive

CN1CCN(c2c(F)cc3c(=O)c(C(=O)O)cn(CCF)c3c2F)CC1
Potency [5]: inactive

O=C(O)C1CCCN(CCC=C(c2ccccc2)c2ccccc2)C1 (configuration not stated)
Potency [7]: inactive
viability change [7]: -7.12%
outcome [1]: inactive
outcome [8]: inactive
outcome [2]: inactive
Potency [3]: inactive
outcome [4]: inactive
Potency [5]: inactive
Potency [9]: inactive
Potency [6]: inactive
outcome [10]: inactive

NC(=O)c1cccc(N)c1
Potency [7]: inactive
viability change [7]: 9.41%
outcome [1]: inactive
outcome [8]: inactive
outcome [2]: inactive
Potency [3]: inactive
outcome [4]: inactive
Potency [5]: inactive
Potency [9]: inactive
Potency [6]: inactive
outcome [10]: inactive

CC(C)(C)NC(=O)[C@H]1CC[C@H]2[C@@H]3CC[C@H]4NC(=O)C=C[C@]4(C)[C@H]3CC[C@]12C
outcome [8]: inactive

CC(N)C12CC3CC(CC(C3)C1)C2 (configuration not stated)
Potency [5]: inactive

CCN(CC)CCn1c(=O)c(Cc2ccc(OC)cc2)nc2ccccc21
Potency [7]: inactive
viability change [7]: -5.84%
outcome [1]: inactive
outcome [2]: inactive
Potency [3]: inactive
outcome [4]: inactive
Potency [5]: inactive
Potency [9]: inactive
Potency [6]: inactive

OCc1ccc(-c2nn(Cc3ccccc3)c3ccccc23)o1
Potency [7]: inactive
viability change [7]: 4.14%
outcome [1]: inactive
outcome [8]: inactive
outcome [2]: inactive
Potency [3]: inactive
outcome [4]: inactive
Potency [5]: inactive
Potency [9]: inactive

CC(=O)[C@H]1CC[C@H]2[C@@H]3CCC4=CC(=O)CC[C@]4(C)[C@H]3CC[C@]12C
outcome [1]: inactive
outcome [8]: inactive
outcome [2]: inactive
Potency [3]: inactive
outcome [4]: inactive
Potency [9]: inactive
Potency [6]: inactive
outcome [10]: inactive
outcome [11]: inactive

Cc1ccc(S(=O)(=O)N[C@@H](Cc2ccccc2)C(=O)CCl)cc1
outcome [1]: inactive
outcome [8]: inactive
outcome [2]: inactive
Potency [3]: inactive
outcome [4]: inactive
Potency [5]: 44.7 µM (active)
Potency [9]: 14.1 µM (active)
Potency [6]: 22.4 µM (active)

CC(C)(C)C(=O)OCOP(=O)(COCCn1cnc2c(N)ncnc21)OCOC(=O)C(C)(C)C
Potency [5]: inactive

CCCCCCNC(=O)n1cc(F)c(=O)[nH]c1=O
Potency [5]: inactive

C#CCN[C@@H]1CCc2ccccc21
Potency [5]: inactive

Nc1nc(N)c2nc(CNc3ccc(C(=O)NC(CCC(=O)O)C(=O)O)cc3)cnc2n1 (configuration not stated)
outcome [1]: inactive
outcome [8]: inactive
outcome [4]: inactive
Potency [9]: inactive
Potency [6]: inactive
activation [12]: 7.7% (inactive)
outcome [13]: inactive
max response [14]: 44.5%
outcome [15]: inactive

Nc1nc(=S)c2[nH]cnc2[nH]1
Potency [5]: inactive

COc1ccc(-c2ccc3cc(C(=O)O)ccc3c2)cc1C12CC3CC(CC(C3)C1)C2
Potency [5]: 79.4 µM (active)

CC1=C(C(=O)O)N2C(=O)[C@@H](NC(=O)C(N)c3ccccc3)[C@H]2SC1 (some centres not stated)
Potency [7]: inactive
viability change [7]: 3.05%
outcome [1]: inactive
outcome [8]: inactive
Potency [3]: inactive
outcome [4]: inactive
Potency [5]: inactive
Potency [9]: inactive
Potency [6]: inactive

CCN1CCCC1CNC(=O)c1cc(S(N)(=O)=O)ccc1OC (configuration not stated)
Potency [7]: inactive
viability change [7]: 7.94%
outcome [1]: inactive
outcome [8]: inactive
outcome [2]: inactive
Potency [3]: inactive
outcome [4]: inactive
Potency [5]: inactive
Potency [9]: inactive
Potency [6]: inactive
outcome [10]: inactive

CNC1CCCN(c2c(F)cc3c(=O)c(C(=O)O)cn(C4CC4)c3c2OC)C1 (configuration not stated)
Potency [5]: inactive

COc1cc2ncnc(Nc3cccc(Cl)c3)c2cc1OC
outcome [1]: inactive
outcome [8]: inactive
outcome [2]: inactive
Potency [3]: inactive
outcome [4]: inactive
Potency [5]: inactive
Potency [9]: inactive
Potency [6]: inactive
outcome [10]: inactive

CNS(=O)(=O)Cc1ccc2[nH]cc(CCN(C)C)c2c1
Potency [5]: inactive

CC(C)NCC(O)c1ccc(NS(C)(=O)=O)cc1 (configuration not stated)
Potency [7]: inactive
viability change [7]: -6.97%
outcome [1]: inactive
outcome [8]: inactive
outcome [2]: inactive
Potency [3]: inactive
outcome [4]: inactive
Potency [5]: inactive
Potency [9]: inactive
Potency [6]: inactive

CC1CC2C3CCC4=CC(=O)C=C[C@]4(C)[C@@]3(F)[C@@H](O)C[C@]2(C)[C@@]1(O)C(=O)CO (some centres not stated)
Potency [7]: 0.013 µM (active)
viability change [7]: -3.14%
outcome [1]: inactive
outcome [2]: inactive
Potency [3]: inactive
outcome [4]: inactive
Potency [5]: inactive
Potency [9]: inactive
Potency [6]: inactive

N[C@@H](Cc1ccc(O)c(O)c1)C(=O)O
Potency [7]: inactive
viability change [7]: -3.54%
outcome [1]: inactive
Potency [3]: 9.53 µM (active)
outcome [4]: inactive
Potency [5]: inactive
Potency [9]: inactive
Potency [6]: inactive
outcome [16]: inactive
activation [12]: -2.15% (inactive)
outcome [13]: inactive
outcome [17]: inactive
